Assay [1] is described as follows: BSK_MyoF_SRB: Viability Assessment in the BioMAP Diversity Plus: MyoF Assay (AID 2284267).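 Also: total protein by SRB absorbance in parallel cultures as cytotoxicity measure.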 As to conditions: primary human lung fibroblasts. The gist of the method: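 Human lung fibroblasts dosed with chemical and assessed 24 h later for overt cytotoxicity in parallel cultures. Total protein quantified by sulforhodamine B staining (0.1% SRB after 10% TCA fixation), read at 560 nm, analysed in positive direction versus DMSO baseline.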

Read-out in assay [2]: Matrix Metallopeptidase 1 (MMP1), MMP1 (gene 4312)
Briefly: BSK_MyoF_MMP1: BioMAP Diversity Plus: MyoF Assay for Matrix Metallopeptidase 1 (MMP1) Biomarker Activity (AID 2284268). The following applies: primary human lung fibroblasts. The gist of the method: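 Fibroblasts from human lung receive compound for 24 h before ELISA quantitation of MMP1. DMSO serves as baseline, and the endpoint is fitted for signal gain.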

Read-out in assay [3]: TIMP metallopeptidase inhibitor 1 (TIMP1), TIMP1 (gene 7076)
Briefly: BSK_MyoF_TIMP1: BioMAP Diversity Plus: MyoF Assay for TIMP metallopeptidase inhibitor 1 (TIMP1) Biomarker Activity (AID 2284269). As to conditions: primary human lung fibroblasts. In outline: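 Primary human lung fibroblasts, MyoF multiplex system; chemical exposure 24 h; TIMP-1 by ELISA; positive fitting direction vs DMSO control.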

Read-out in assay [4]: Matrix Metallopeptidase 3 (MMP3), MMP3 (gene 4314)
Briefly: BSK_BF4T_MMP3: BioMAP Diversity Plus: BF4T Assay for Matrix Metallopeptidase 3 (MMP3) Biomarker Activity (AID 2284271). As to conditions: primary human bronchial epithelial cells with fibroblasts. In outline:
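Co-culture of human bronchial epithelial cells and dermal fibroblasts dosed 24 h; MMP-3 measured by ELISA, positive-direction fit versus DMSO. Cytotoxicity tracked by SRB total-protein staining (560 nm) in parallel cultures.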

Read-out in assay [5]: Tissue plasminogen activator (tPA), PLAT (gene 5327)
The assay can be described thus: BSK_BF4T_tPA: BioMAP Diversity Plus: BF4T Assay for Tissue plasminogen activator (tPA) Biomarker Activity (AID 2284272). The following applies: primary human bronchial epithelial cells with fibroblasts. The gist of the method: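 tPA level quantified by ELISA at 24 h post-treatment in bronchial epithelial/dermal fibroblast co-cultures, gain of signal scored against DMSO baseline. Parallel cultures stained with 0.1% SRB (560 nm) to flag overt cytotoxicity.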

Read-out in assay [6]: Plasminogen Activator Inhibitor-1 (PAI1), SERPINE1 (gene 5054)
The assay can be described thus: BSK_BF4T_PAI1: BioMAP Diversity Plus: BF4T Assay for Plasminogen Activator Inhibitor-1 (PAI1) Biomarker Activity (AID 2284273). As to conditions: primary human bronchial epithelial cells with fibroblasts. The gist of the method:
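Co-culture of human bronchial epithelial cells and dermal fibroblasts exposed to compound for 24 h. PAI-1 measured by ELISA; activity fitted in positive direction versus DMSO. Parallel SRB staining assessed overt cytotoxicity.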

A short description of assay [7]: BSK_BF4T_SRB: Viability Assessment in the BioMAP Diversity Plus: BF4T Assay (AID 2284274). As to conditions: primary human bronchial epithelial cells with fibroblasts. In outline:
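Co-culture of human bronchial epithelial cells and dermal fibroblasts (BioMAP BF4T) exposed 24 h. Total protein by sulforhodamine B staining (0.1% SRB after 10% TCA fixation, 560 nm) in parallel cultures; fitted vs DMSO.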

Read-out in assay [8]: Interleukin-8 (IL8), CXCL8 (gene 3576)
The assay can be described thus: BSK_IMphg_IL8: BioMAP Diversity Plus: IMphg Assay for Interleukin-8 (IL8) Biomarker Activity (AID 2284277). The following applies: primary human endothelial cells with macrophages. The gist of the method: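 Co-culture of human venular endothelial cells and macrophages exposed to chemicals for 24 h; IL-8 quantified by ELISA and compared against the DMSO baseline, with SRB total-protein staining in parallel cultures for cytotoxicity.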

Read-out in assay [9]: Intercellular Adhesion Molecule 1 (ICAM1), ICAM1 (gene 3383)
Briefly: BSK_BE3C_ICAM1: BioMAP Diversity Plus: BE3C Assay for Intercellular Adhesion Molecule 1 (ICAM1) Biomarker Activity (AID 2284278).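 As to outcome: cell-surface ICAM-1 protein level quantified by ELISA.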 The following applies: primary human bronchial epithelial cells. In outline: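 Primary human bronchial epithelial cells were exposed to compound for 24 h, after which cell-surface ICAM-1 was quantified by ELISA. Activity was fitted in the gain-of-signal direction against DMSO as negative control and baseline.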

Read-out in assay [10]: Interferon-inducible T-cell alpha chemoattractant (ITAC), CXCL11 (gene 6373)
Briefly: BSK_BE3C_ITAC: BioMAP Diversity Plus: BE3C Assay for Interferon-inducible T-cell alpha chemoattractant (ITAC) Biomarker Activity (AID 2284279). As to conditions: primary human bronchial epithelial cells. In outline:
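Steps: dose human bronchial epithelial cells with chemical; incubate 24 h; measure I-TAC by ELISA; fit endpoint in positive direction against DMSO control. Cytotoxicity was checked in parallel cultures by SRB staining at harvest.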

Read-out in assay [11]: Interleukin-8 (IL8), CXCL8 (gene 3576)
The assay can be described thus: BSK_BE3C_IL8: BioMAP Diversity Plus: BE3C Assay for Interleukin-8 (IL8) Biomarker Activity (AID 2284280). The following applies: primary human bronchial epithelial cells. In outline:
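Primary human bronchial epithelial cells (BE3C system) exposed 24 h; IL-8 measured by ELISA and fitted in positive direction versus DMSO. Overt cytotoxicity assessed by SRB total-protein staining in parallel cultures.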

Read-out in assay [12]: Epidermal growth factor receptor (EGFR), EGFR (gene 1956)
Briefly: BSK_BE3C_EGFR: BioMAP Diversity Plus: BE3C Assay for Epidermal growth factor receptor (EGFR) Biomarker Activity (AID 2284281). The following applies: primary human bronchial epithelial cells. In outline:
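Human primary bronchial epithelial cells (BE3C system) dosed with chemicals; EGFR measured by ELISA at 24 h, fitted in the positive direction relative to DMSO. Cytotoxicity tracked in parallel cultures by SRB total-protein staining.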

Read-out in assay [13]: KRT18 (gene 3875)
The assay can be described thus: BSK_BE3C_Keratin818: BioMAP Diversity Plus: BE3C Assay for Keratin 818 Biomarker Activity (AID 2284282). As to conditions: primary human bronchial epithelial cells. The gist of the method: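 Human primary bronchial epithelial cells in the BE3C system were exposed to test chemical for 24 h, then Keratin 8/18 was quantified by ELISA. Activity was fitted in the positive direction against DMSO as negative control and baseline.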

Read-out in assay [14]: Matrix Metallopeptidase 9 (MMP9), MMP9 (gene 4318)
The assay can be described thus: BSK_BE3C_MMP9: BioMAP Diversity Plus: BE3C Assay for Matrix Metallopeptidase 9 (MMP9) Biomarker Activity (AID 2284283). The following applies: primary human bronchial epithelial cells. In outline: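 Endpoint is the ELISA MMP-9 signal in human primary bronchial epithelial cultures taken 24 h after chemical dosing. DMSO serves as negative control and baseline, with gain-of-signal fitting.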

Read-out in assay [15]: Plasminogen activator inhibitor-1 (PAI1), SERPINE1 (gene 5054)
The assay can be described thus: BSK_CASM3C_PAI1: BioMAP Diversity Plus: CASM3C Assay for Plasminogen activator inhibitor-1 (PAI1) Biomarker Activity (AID 2284284).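 Also: PAI-1 protein level measured by ELISA 24 h after dosing.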 The following applies: primary human coronary artery smooth muscle cells.

Read-out in assay [16]: Monocyte Chemoattractant Protein-1 (MCP1), CCL2 (gene 6347)
Briefly: BSK_hDFCGF_MCP1: BioMAP Diversity Plus: hDFCGF Assay for Monocyte Chemoattractant Protein-1 (MCP1) Biomarker Activity (AID 2284285). The following applies: primary human foreskin fibroblasts. In outline:
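Human foreskin fibroblasts (hDFCGF system) were exposed to compound and secreted MCP-1 was measured by ELISA after 24 hours. Activity was fitted relative to DMSO. Cytotoxicity was checked by SRB total-protein staining in parallel cultures.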

Read-out in assay [17]: Vascular cell adhesion molecule 1 (VCAM1), VCAM1 (gene 7412)
Briefly: BSK_IMphg_VCAM1: BioMAP Diversity Plus: IMphg Assay for Vascular cell adhesion molecule 1 (VCAM1) Biomarker Activity (AID 2284286). As to conditions: primary human endothelial cells with macrophages. The gist of the method:
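Human venular endothelial cells co-cultured with macrophages; VCAM-1 quantified by ELISA 24 h after dosing, fitted in the positive direction against DMSO. Cytotoxicity was checked in parallel cultures by SRB total-protein staining (0.1% SRB after 10% TCA fixation, 560 nm).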

Read-out in assay [18]: urokinase Plasminogen Activator (uPA), PLAU (gene 5328)
Briefly: BSK_BF4T_uPA: BioMAP Diversity Plus: BF4T Assay for urokinase Plasminogen Activator (uPA) Biomarker Activity (AID 2284275). As to conditions: primary human bronchial epithelial cells with fibroblasts. The gist of the method: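 Co-culture of human bronchial epithelial cells and dermal fibroblasts; uPA quantified by ELISA 24 hours after dosing, fitted relative to DMSO. Parallel SRB total-protein staining assessed overt cytotoxicity.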

Read-out in assay [19]: Matrix Metallopeptidase 9 (MMP9), MMP9 (gene 4318)
Briefly: BSK_BF4T_MMP9: BioMAP Diversity Plus: BF4T Assay for Matrix Metallopeptidase 9 (MMP9) Biomarker Activity (AID 2284276). The following applies: primary human bronchial epithelial cells with fibroblasts. The gist of the method:
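Co-culture of human bronchial epithelial cells and dermal fibroblasts dosed for 24 h; MMP-9 quantified by ELISA and fitted upward versus DMSO. Cytotoxicity monitored in parallel cultures by SRB total-protein staining at the biomarker time point.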

The structures appear in SMILES notation. Values joined by “and” are separate entries in the source; they are usually repeats but may differ in a detail not shown here. Equal values may be shown once. The source holds several records for some structures; these can differ, active in one and inactive in another. Active and inactive are the calls of the source. The calls were made as follows: active = hit-call score of the fitted dose curve at least 0.9, where 1 is the maximum; inactive = score below 0.9.

In the case of `FC(F)(F)C(F)(F)CNCC(F)(F)C(F)(F)F`, the result in assay [1], in [2], in assay [3], in assay [4], in [5] and in assay [6] was inactive. Moreover, the outcome in assay [7], in [8], in assay [9], in [10], in [11] and in assay [12] was inactive. The outcome in assay [13], in [14], in assay [15], in assay [16] and in assay [17] was inactive.
`C=C(C)C(=O)OCC(F)(F)C(F)(F)C(F)(F)C(F)(F)C(F)(F)C(F)(F)C(F)(F)F`: the outcome in assay [1], in [2], in assay [3], in assay [4], in assay [5] and in [6] was inactive. Also, the result in [7], in assay [18], in assay [8], in assay [9], in assay [10] and in assay [11] was inactive. The result in assay [12], in assay [13], in assay [14], in assay [15], in assay [16] and in assay [17] was inactive.
As for `CCCCC(CC)COP(=O)(O)OCC(CC)CCCC` (centres undefined), the half-maximal activity concentration (AC50) (commonly the concentration giving half of the maximal activity seen) in assay [9] was 29 µM (active); in assay [10], 28.9 µM (active); in [12] it was 26.3 µM (active) and 20 µM (active); in [14] it was 29.6 µM (active); in [16], 32.2 µM (active). Moreover, the result in assay [9], in [11], in assay [13], in assay [14] and in assay [15] was inactive.
Take `C=C(C)C(=O)OCC(F)(F)C(F)(F)C(F)(F)F`: the outcome in assay [1], in assay [2], in assay [3], in assay [4], in assay [6] and in [7] was inactive. The result in assay [8], in assay [9], in assay [10], in assay [11], in [12] and in assay [13] was inactive. In addition, the result in assay [14], in assay [15], in assay [16] and in [17] was inactive.
As to `O=C(O)C=C(C(F)(F)F)C(F)(F)F`, the outcome in assay [1], in assay [2], in assay [3], in [4], in [6] and in assay [7] was inactive. For the same compound, the result in assay [9], in assay [10], in [11], in assay [12], in assay [13] and in [14] was inactive. Further, the result in [15], in assay [16] and in assay [17] was inactive. Moreover, the AC50 in assay [8] is 6.29 µM (active) and 10.8 µM (active); in assay [14] it was 10.8 µM (active); in [16], 2.31 µM (active); in assay [17], 30 µM (active).
`FC(F)(F)C(F)(F)C(F)(F)C(F)(F)C(F)(F)C(F)(F)C(F)(F)C(F)(F)F`: the outcome in [1], in [2], in assay [3], in assay [4], in assay [6] and in assay [7] was inactive. Further, the result in assay [19], in assay [8], in assay [9], in assay [10], in assay [11] and in [12] was inactive. Moreover, the outcome in assay [13], in [14], in assay [15], in assay [16] and in [17] was inactive.
Regarding `FC(F)(F)C(F)(F)C(F)(F)C(F)(F)CCI`, the result in assay [1], in assay [2], in assay [3], in [4], in assay [6] and in [7] was inactive. The outcome in [8], in assay [9], in assay [10], in assay [11], in assay [12] and in assay [13] was inactive. For the same compound, the outcome in assay [14], in assay [15], in [16] and in assay [17] was inactive. For the same compound, in assay [4], the AC50 was 8.85 µM (active).

The values above are taken from PubChem BioAssay (EPA / NIEHS).
